Reference: PubChem BioAssay (NCATS)
Results filed as inconclusive are left out. Active and inactive are the calls of the source. Unless noted, the call rests on the fitted dose curve; in most records, active means well fitted curve in the direction sought with a large enough effect; inconclusive means small, poorly fitted or top-dose-only effect, or another doubt; inactive means no such curve, though single readings can be large; an effect the other way counts as inactive or inconclusive.

Legend:
[1] = target: Aldehyde dehydrogenase, mitochondrial (Homo sapiens) (UniProt P05091); test: qHTS for Inhibitors of the Aldehyde Dehydrogenase Family (ALDH2) Confirmatory screens (AID 2061303; active means well fitted inhibition curve with a large enough effect; title and protocol of this record describe different tests; further: nearly all actives have a fitted effect of over 45% in size; further: potency means the concentration at half of the fitted maximal effect)
[2] = qHTS for Inhibitors of the Aldehyde Dehydrogenase Family (ALDH1A2, ALDH1A3, ALDH2, ALDH3A1) (AID 2061307); further: nearly all actives have a fitted effect of over 50% in size; on Potency: test system not described further here; potency means the concentration at half of the fitted maximal effect
[3] = target: Aldehyde dehydrogenase, mitochondrial (Homo sapiens) (UniProt P05091); test: qHTS for Inhibitors of the Aldehyde Dehydrogenase Family (ALDH2) Primary screen (AID 2061308); further: nearly all actives have a fitted effect of over 55% in size
[4] = target: Retinaldehyde dehydrogenase 3 (Homo sapiens) (UniProt P47895); test: qHTS for Inhibitors of the Aldehyde Dehydrogenase Family (ALDH1A3) Confirmatory screens (AID 2061311); further: nearly all actives have a fitted effect of over 60% in size; further: potency means the concentration at half of the fitted maximal effect
[5] = target: Retinaldehyde dehydrogenase 3 (Homo sapiens) (UniProt P47895); test: qHTS for Inhibitors of the Aldehyde Dehydrogenase Family (ALDH1A3) Primary screen (AID 2061315); further: potency means the concentration at half of the fitted maximal effect
[6] = target: Aldehyde dehydrogenase 1A1 (Homo sapiens) (UniProt P00352); test: qHTS for Inhibitors of the Aldehyde Dehydrogenase Family (ALDH1A1) Confirmatory screens (AID 2061316); further: nearly all actives have a fitted effect of over 65% in size; further: potency means the concentration at half of the fitted maximal effect

Measured: Potency

N#Cc1nc(Nc2cccc(Br)c2)nc(NC2CCCC2)n1
active: [2] 10.1 µM
not listed: [6]
inactive: all other assays above

Cn1nnnc1Sc1ncnc2scc(-c3cnc(N)nc3)c12
not listed: [6]
inactive: all other assays above

Cc1ccc(C)c(SC2=NS(=O)(=O)c3ccccc32)c1
inactive: all assays above

O=C1c2ccccc2C(=O)N1c1ncccc1O
inactive: all assays above

COc1ccc(C2=Nn3c(nnc3-c3ccccc3C)SC2)cc1
not listed: [6]
inactive: all other assays above

Cc1ccc(Nc2nc(C#N)nc(NC3CCCC3)n2)cc1
not listed: [6]
inactive: all other assays above

Cc1cccc(S(=O)(=O)NC2CCN(C#N)C2)c1 (stereo not given)
active: [6] 11.3 µM
inactive: all other assays above

N=c1c2c(ncn1-c1ccccc1)Oc1ccc3ccccc3c1C2c1ccc2c(c1)CCO2 (stereo not given)
inactive: [3] | [5]
active: [1] 14.1 µM | [2] 7.08 µM | [4] 15.8 µM | [6] 31.6 µM

Cc1cccc(Nc2nc(C#N)nc(NC3CCCC3)n2)c1
active: [1] 2.51 µM | [2] 0.447 µM | [4] 17.8 µM
inactive: [3] | [5]

Oc1cccc2cc(C3CC3)cnc12
active: [2] 0.634 µM | [4] 31.6 µM
inactive: [1] | [3] | [5]

CN1CCc2sc(NC(=O)Cc3ccccc3)c(C(=O)Nc3ccc(Cl)cc3)c2C1
not listed: [6]
inactive: all other assays above

O=C(O)c1cccc(-n2cccc2)c1
inactive: all assays above

COc1ccc(C2Nc3ccccc3C(=O)N2Cc2ccccc2C(F)(F)F)cc1COc1ccc(NC(C)=O)cc1 (stereo not given)
inactive: [3] | [5]
active: [1] 0.316 µM | [2] 2.25 µM | [4] 15.9 µM

COc1ccc(OC)c(-c2nnc3n2N=C(c2ccc(OC)c(OCC4CC4)c2)CS3)c1
active: [6] 2.25 µM
inactive: all other assays above

COc1cccc(C2c3c(ncn(-c4ccccc4C#N)c3=N)Oc3ccc4ccccc4c32)c1 (stereo not given)
active: [4] 25.2 µM
not listed: [6]
inactive: all other assays above

CN(C)CCCNc1ncnc2ccc(-c3ccc4c(c3)OCO4)cc12
inactive: all assays above

COc1ccc(C2=Nn3c(nnc3-c3ccc(OC)c(OC)c3)SC2)c(OC)c1
active: [6] 6.34 µM
inactive: all other assays above

CCOC(=O)c1cccc(-n2cccc2/C=C2\NC(=O)N(CC(=O)O)C2=O)c1
not listed: [6]
inactive: all other assays above

O=C(O)c1cccc(-c2noc(-c3cccc(Cl)c3)n2)c1
active: [2] 0.381 µM | [4] 0.201 µM | [5] 0.562 µM
inactive: [1] | [3]

O=C(Cc1ccc(Cl)c(Cl)c1)Nc1ccc(S(=O)(=O)Nc2cccc(C(=O)O)c2)cc1
inactive: all assays above

COc1ccc(C2Nc3ccccc3C(=O)N2Cc2ccccc2)cc1COc1ccc(NC(=O)c2ccccc2)cc1 (stereo not given)
active: [2] 1.59 µM
not listed: [6]
inactive: all other assays above

Cc1ccc(Cl)cc1NS(=O)(=O)c1cc2c(cc1F)NC(=O)CC2
active: [1] 12.6 µM | [2] 28.2 µM | [4] 12.6 µM
inactive: [3] | [5]

CC(=O)c1ccc(N2CCN(C(=O)c3ccc4c(c3)CC(=O)N4)CC2)cc1
not listed: [6]
inactive: all other assays above

CCOC(=O)c1ccoc1-c1ccc2ncnc(NCc3ncc[nH]3)c2c1
not listed: [6]
inactive: all other assays above

O=C(NCCN1CCCC1)[C@H](Cc1ccc(OS(=O)(=O)c2cccc3cnccc23)cc1)NS(=O)(=O)c1cccc2cnccc12
not listed: [6]
inactive: all other assays above

O=[N+]([O-])c1ccc(CNc2ccc([S+](=O)([O-])Nc3nccs3)cc2)c(O)c1
not listed: [6]
inactive: all other assays above

CCOc1ccc(C(=O)Nc2ccc(-c3nc4ccccc4[nH]3)cc2)cc1
inactive: all assays above
